Measurements as given in PubChem BioAssay AID463173 (ICCB-Longwood Screening Facility, Harvard Medical School, 2010).
Out of some 52,000 compounds screened, about 4,300 (8.3%) were called active. Shown is part of a subset that was picked to be rich in actives. Unmarked numbers belong to inactive results. No stated cut-off is given here; in the data, active means survival mostly below about 52% (no sharp cut-off); inactive means mostly above about 56%.

These molecules were tested on DeltatarO mutant (assay: growth inhibition of S. aureus wild type versus tarO mutant, primary screen, teichoic acid synthesis inhibitors, RN4220, OD600 (AID 463173)). Details: OD600, 18 h, active compounds read low, concentration not given here.
In the case of `O=C(c1ccc2c(c1)N(Cc1ccc(F)cc1Cl)C(=O)c1ccccc1S2)N1CCC2(CC1)OCCO2`, the survival is reported as 101%.
For `COC(=O)CC1=C(C(=O)OC)C2(C(=O)Nc3ccc(F)cc32)C(C#N)=C(N)O1` (stereo unspecified), the survival was 65%.
`Cc1cccc(Cn2cccc(C(=O)Nc3cc(C)on3)c2=O)c1` was tested, and the survival was 73%.
Work on `Cc1cc(C)cc(-n2c(/C=C/c3cccc(F)c3)nc3ccccc3c2=O)c1` yielded a survival of 83%.
`O=c1c2ccccc2nc(/C=C\c2ccccc2F)n1-c1ccc(O)cc1` showed a survival of 67%.
Work on `COc1cc(/C=C/c2nc3ccccc3c(=O)n2-c2ccc(Br)c(C)c2)ccc1O` yielded a survival of 71%.
With `CC(=O)N(C1=NCCCS1)c1ccc(C)cc1` the survival was 99%.
`COc1ccc(Br)cc1C1SCC(=O)Nc2c1c(C)nn2-c1ccccc1C` (stereo unspecified) showed a survival of 43%.
`OC1(c2cccc(F)c2)CC2CCC(C1)N2Cc1nnnn1CCc1ccccc1` (stereo unspecified) gave a survival of 85%.
`COc1ccc(-c2nc(CN3C(=O)CN=C(c4ccccc4)c4ccccc43)c(C)o2)cc1OC` gave a survival of 97%.
In the case of `Cc1ccc(C(C)C)c(OCC(=O)N2CCN(CCc3ccncc3)CC2)c1`, the survival is reported as 42% (active).
`Cc1ccc(-n2c(/C=C/c3cccc4ccccc34)nc3ccccc3c2=O)cc1` was tested, and the survival was 77%.
For `CCOC(=O)c1ccc(NC(=O)c2cccn(Cc3ccccc3F)c2=O)cc1`, the survival was 86%.
`O=C(Nc1ccc2c(c1)OCCO2)c1cccn(Cc2cccc([N+](=O)[O-])c2)c1=O` showed a survival of 94%.
`O=c1c2ccccc2nc(/C=C/c2ccccc2)n1-c1ccccc1F` was tested, and the survival was 69%.
In the case of `O=C(Nc1ccc2c(c1)OCCO2)c1cccn(Cc2cccc(F)c2)c1=O`, the survival is reported as 84%.
`CC(C)Cc1nc2cccnc2n1C1CCNCC1` showed a survival of 120%.
`N#CC(C#N)=Cc1sc2ccccc2c1Cl` gave a survival of 93%.
In the case of `COc1ccc(OC)c(NC(=O)Cn2cc(C(=O)c3ccccc3)c3ccccc32)c1`, the survival is reported as 59%.
In the case of `Nc1c(C(=O)Nc2ccc(OC(F)(F)F)cc2)sc2nc3c(cc12)N1CCC3CC1`, the survival is reported as 99%.
Molecule `Cc1ccc2c(c1)C(Cc1nc3ccccc3c(=O)n1-c1ccc(Br)cc1)C(=O)N2` (stereo unspecified) has a survival of 73%.
For `Cc1ccc(NC(=O)CN2C(=O)CN=C(c3ccccc3)c3ccccc32)cc1Cl`, the survival was 122%.
Work on `O=C(CCc1nc(C2=CCN(Cc3cccc(Cl)c3)CC2)no1)Nc1ccccc1F` yielded a survival of 81%.
With `CCCC1=Nc2cc(C(=O)NC3CCC(C)CC3)ccc2Sc2ccccc21` (stereo unspecified) the survival was 39% (active).
`CCC(C)c1c(O)[nH]c(=S)[nH]c1=O` (stereo unspecified) was tested, and the survival was 82%.
`Cc1cc(N)n(C2CCN(C)CC2)n1` was tested, and the survival was 94%.
`O=c1cccc2n1CC1CC2CN(c2ncnc3c2cnn3-c2ccc(Cl)cc2)C1` (stereo unspecified) gave a survival of 52%.
`Cc1nnc(NC(=O)c2cccn(Cc3ccccc3F)c2=O)s1` showed a survival of 94%.
In the case of `Cc1cccc(-n2c(-c3ccco3)nc3ccccc3c2=O)c1`, the survival is reported as 94%.
For `c1cc(CN2CCNCC2)ccn1`, the survival was 105%.
`CCc1ccc(-n2nc(C)c3c2NC(=O)CSC3c2ccc(OC)cc2OC)cc1` (stereo unspecified) was tested, and the survival was 60%.
Work on `CCOC(=O)C1=C(C)OC(N)=C(C#N)C12C(=O)N1c3c(cccc32)C(C)CC1(C)C` (stereo unspecified) yielded a survival of 51%.
For `N#Cc1cc2c(nc1SCC(=O)Nc1cccc(C(F)(F)F)c1)C1CCN2CC1`, the survival was 4% (active).
For `CCCC1=Nc2cc(C(=O)NCCCN(CC)CC)ccc2Sc2ccccc21`, the survival was 138%.
Work on `COc1ccc(OC)c(C(c2c(O)c3ccccc3oc2=O)c2c(C)n(C)n(-c3ccccc3)c2=O)c1` (stereo unspecified) yielded a survival of 56%.
In the case of `Cc1ccccc1-c1nc(CN2C(=O)CN=C(c3ccccc3)c3ccccc32)c(C)o1`, the survival is reported as -1% (active).
In the case of `Cc1c(C(c2ccc(O)cc2)c2c(O)c3ccccc3oc2=O)c(=O)n(-c2ccccc2)n1C` (stereo unspecified), the survival is reported as 47% (active).
Molecule `CN(C)C(=O)Oc1cccc2cccnc12` has a survival of 76%.
`CCOC(=O)c1ccc(NC(=O)CSc2nc3c(cc2C#N)N2CCC3CC2)cc1` gave a survival of 76%.
`Cc1ccc(Cn2cccc(C(=O)Nc3nc4ccc(C)cc4s3)c2=O)cc1` showed a survival of 117%.
Work on `Cc1ccc(-n2c(/C=C/c3ccc(Br)s3)nc3ccccc3c2=O)cc1` yielded a survival of 85%.
Work on `CCCC12CN3CC(C)(CN(C1)C3c1c(C)[nH]c(=O)[nH]c1=O)C2=O` (stereo unspecified) yielded a survival of 81%.
In the case of `O=C(Nc1ccc(Cl)cc1C(=O)c1ccccc1)c1ccccc1Br`, the survival is reported as 24% (active).
With `CN1CCc2cc3c(c4c2C1Cc1ccccc1-4)OCO3` (stereo unspecified) the survival was 12% (active).
For `Nc1c(C(=O)Nc2ccc(Cl)cc2)sc2nc3c(cc12)N1CCC3CC1`, the survival was 55%.
Work on `CC(C)c1ccc(OCC(=O)N2CCN(CCc3ccccn3)CC2)cc1` yielded a survival of 66%.
With `COc1ccc(OC)c(NC(=O)Cn2cc(C(=O)c3ccccc3F)c3ccccc32)c1` the survival was 70% (active).
`Cc1nc2ccccc2c(=O)n1-c1cccc(O)c1` was tested, and the survival was 96%.
In the case of `CC(C)(C)c1ccc(OCC(=O)Nc2ccc(Cl)cc2C(=O)c2ccccc2)cc1`, the survival is reported as 70%.
In the case of `Cc1cccc(Cn2cccc(C(=O)Nc3nc4ccccc4s3)c2=O)c1`, the survival is reported as 122%.
`Cc1cc(C=C(C#N)C#N)c(C)n1C1CCCC1` was tested, and the survival was 64%.
Work on `COc1ccc(C2(CN)CCOCC2)cc1` yielded a survival of 88%.
Work on `Cc1oc(-c2ccc(Cl)cc2)nc1CN1C(=O)CN=C(c2ccccc2)c2ccccc21` yielded a survival of 49%.
For `O=C(COc1ccccc1)N1CCN(CC(O)COc2ccccc2)CC1` (stereo unspecified), the survival was 68%.
`CN(C)c1ccc(NC(=O)c2sc3nc4c(cc3c2N)N2CCC4CC2)cc1` gave a survival of 146%.
`Cc1cccc(-n2c(/C=C/c3ccccc3O)nc3ccccc3c2=O)c1` was tested, and the survival was 0% (active).
`CCN1CCN(C(=O)COc2ccc(S(=O)(=O)N(C)Cc3ccccc3)cc2)CC1` gave a survival of 87%.
With `COC1=CC23CCN(C)C(Cc4ccc(OC)c(O)c42)C3=CC1=O` (stereo unspecified) the survival was 84%.
For `CN1CCN(c2oc(-c3ccc(COc4ccccc4)o3)nc2C#N)CC1`, the survival was 41% (active).
`O=c1c2ccccc2nc(/C=C\c2ccc(F)cc2)n1-c1ccccc1F` gave a survival of 94%.
For `N#Cc1cc2c(nc1SCC(=O)Nc1cccc(F)c1)C1CCN2CC1`, the survival was -4% (active).
`Cc1c(C(c2ccc(Br)cc2)c2c(O)c3ccccc3oc2=O)c(=O)n(-c2ccccc2)n1C` (stereo unspecified) was tested, and the survival was 49% (active).
For `O=C1CN=C(c2ccccc2)c2cc(Cl)ccc2N1Cc1ccc(Cl)cc1`, the survival was 66%.
`CC(C)n1cc(C(=O)N(C2CC2)C(C(=O)NC2CCCC2)c2ccccc2)cn1` (stereo unspecified) showed a survival of 101%.
Molecule `O=C(COc1ccc2ccccc2c1)N1CCN(Cc2ccncc2)CC1` has a survival of 67%.
With `COc1ccc(/C=C/c2nc3ccccc3c(=O)n2-c2ccc(C)cc2)cc1O` the survival was 85%.
`COc1ccc(C2CC(=O)Oc3c2c(=O)oc2ccccc32)c(OC)c1OC` (stereo unspecified) gave a survival of 75%.
Work on `O=c1c2ccccc2[nH]c(=S)n1-c1ccccc1` yielded a survival of 90%.
`Cc1ccc(NC(=O)Cn2cc(C(=O)c3ccccc3)c3ccccc32)cc1` showed a survival of 122%.
With `N#CSCC(=O)N1c2ccccc2CCc2ccccc21` the survival was 3% (active).
`CC1(C)CC(NC(=O)CN2CCCC2=O)CC(C)(C)N1` was tested, and the survival was 79%.
Molecule `COc1ccccc1-n1c(/C=C/c2ccccc2)nc2ccccc2c1=O` has a survival of 67%.
`Cc1cc(-n2c(/C=C/c3cccs3)nc3ccccc3c2=O)ccc1Br` gave a survival of 104%.
`Nc1c(C(=O)Nc2ccc(Br)cc2F)sc2nc3c(cc12)N1CCC3CC1` showed a survival of 132%.
`CCOc1ccc2nc(NC(=O)c3cccn(Cc4ccccc4Cl)c3=O)sc2c1` showed a survival of 87%.
`O=C1NC(=O)C(=Cc2ccc(N3CCOCC3)cc2)C(=O)N1` was tested, and the survival was 80%.
